Experimental data from PubChem BioAssay AID651815 (National Center for Advancing Translational Sciences (NCATS), 2012).
Out of some 2,100 compounds screened, about 1,100 (52%) were called active. Another 29% or so got no clear call; they are omitted. So high a share suggests a set chosen from earlier hits. This is one part of the list. Unmarked numbers belong to inactive results. Calls come from the whole dose curve; as a rule, active = well fitted inhibition curve with a large enough effect; inconclusive = small, poorly fitted or top-dose-only effect; inactive = no such curve, though single readings can be large or run the other way.
% is set by controls: 0 for no effect and ±100 for the full control effect; potency is the fitted concentration of half-maximal effect.
Note: nearly all actives have a fitted effect of over 65% in size.

Each compound was assayed against DNA dC->dU-editing enzyme APOBEC-3F (Homo sapiens) (UniProt Q8IUX4) (assay: qHTS for inhibitors of Vif-A3F interactions: Cherry picks counterscreen). Conditions: HeLa A3F-eYFP/Vif cells, eYFP fluorescence, 24 h; series mostly up to 46.1 µM; activity, negative = inhibitor: at the top concentration.
Sequence of DNA dC->dU-editing enzyme APOBEC-3F (Homo sapiens) (Q8IUX4 whole entry, looked up): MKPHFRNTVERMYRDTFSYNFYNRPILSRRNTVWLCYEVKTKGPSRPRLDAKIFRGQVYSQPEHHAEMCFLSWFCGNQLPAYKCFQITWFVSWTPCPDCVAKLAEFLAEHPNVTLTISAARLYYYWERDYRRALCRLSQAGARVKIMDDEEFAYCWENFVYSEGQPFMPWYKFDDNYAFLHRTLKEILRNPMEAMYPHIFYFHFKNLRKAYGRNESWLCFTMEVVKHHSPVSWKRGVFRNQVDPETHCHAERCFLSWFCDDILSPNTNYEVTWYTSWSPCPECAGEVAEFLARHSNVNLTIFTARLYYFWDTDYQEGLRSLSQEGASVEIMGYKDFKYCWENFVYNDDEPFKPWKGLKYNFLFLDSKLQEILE
In short: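 Rescue of Vif-driven A3F-eYFP degradation read as cellular eYFP fluorescence after 24 h compound exposure (several concentrations) in stable HeLa cells; MG132 (2 mM stock) as positive control.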
For `Cn1ccnc1Sc1nc2ccccc2nc1NS(=O)(=O)c1ccccc1`, the Potency was 16.4 µM (active).
`COc1ccc(C(=O)NC(=S)NCc2cccnc2)cc1Cl` was tested, and the “activity, negative = inhibitor” value was 6.65%.
`O=C(NNC1=Nc2cccc3cccc1c23)c1ccc(Br)cc1` was tested, and the Potency was 23.1 µM (active).
With `CCc1cc[n+](-c2nc3ccccc3nc2[N-]S(=O)(=O)c2ccc(Br)s2)cc1` the Potency was 8.2 µM (active).
For `CCC(=O)NC(=S)Nc1cccc(Cl)c1N1CCCC1`, the “activity, negative = inhibitor” value was -20.3%.
For `O=C(NCCc1ccccc1Cl)c1ccc(Cn2c(=O)c3cccn3c3cccnc32)cc1`, the Potency was 18.4 µM (active).
In the case of `O=S(=O)(Nc1nc2ccccc2nc1N1CCN(c2ccccn2)CC1)c1ccc(Cl)cc1`, the Potency is reported as 16.4 µM (active).
With `O=C(CCl)N1c2ccccc2Oc2ccc3ccccc3c21` the Potency was 14 µM (active).
`COc1ccccc1-c1nnc2sc(-c3cc4ccccc4o3)nn12` was tested, and the Potency was 5.59 µM (active).
`COc1ccc(/C=N/NC(=O)c2[nH]nc3c2CCc2ccccc2-3)cc1OC` was tested, and the Potency was 4.98 µM (active).
For `O=C(/C=C/c1ccc(Cl)cc1)c1ccc([N+](=O)[O-])o1`, the Potency was 9.94 µM (active).
With `C=CCN1C(=O)c2ccc(C(=O)N(CC(C)C)c3c(N)n(CCCC)c(=O)[nH]c3=O)cc2C1=O` the “activity, negative = inhibitor” value was -17.4% [at 36.9 µM].
With `CCN(CC)c1ccc(C=NNc2ccc([N+](=O)[O-])cn2)cc1` the Potency was 10.3 µM (active).
For `COc1ccccc1C1=NOC(COc2ccc3c(C)cc(=O)oc3c2)C1` (stereo not given), the Potency was 1.12 µM (active).
`O=C(Nc1cc(Cl)ccc1-n1cncn1)c1ccc([N+](=O)[O-])s1` was tested, and the Potency was 14 µM (active).
With `CCOc1ccccc1Nc1nnc(-c2cc3cc(OC)ccc3oc2=O)s1` the Potency was 9.2 µM (active).
`COc1cccc(NC(=O)c2sc3nc(C)c(C(=O)Nc4ccc(C)cc4C)c(-c4ccco4)c3c2N)c1` was tested, and the “activity, negative = inhibitor” value was -1.31%.
For `CCCC1=Nc2cc(C(=O)NCc3ccco3)ccc2Sc2ccccc21`, the Potency was 1.98 µM (active).
For `Cc1ccc(S(=O)(=O)Nc2cc(-c3nn(C)c(=O)c4ccccc34)ccc2N2CCOCC2)cc1`, the Potency was 12.5 µM (active).
`O=c1[nH]c2ccccc2n2c(C(F)(F)F)nnc12` was tested, and the Potency was 16.4 µM (active).
In the case of `CC(=O)c1cccc(-c2ccnc3c2CC(C(=O)NCC2CC2)O3)c1` (stereo not given), the Potency is reported as 14 µM (active).
With `CCN(CC)C(=O)Cn1c(C)c(/C=C/c2cc[n+](C)cc2)c2ccccc21` the Potency was 7.9 µM (active).
For `CC1=C(n2nnc3ccccc32)C(c2ccccc2)C(C#N)=C(N)O1` (stereo not given), the “activity, negative = inhibitor” value was -24.2%.
`COc1cc(OC)c(/C=C2\SC(=O)N(CC(=O)Nc3ccccc3F)C2=O)c(OC)c1` was tested, and the Potency was 12.5 µM (active).
With `CN(/N=C/c1ccc(-c2ccc([N+](=O)[O-])cc2)o1)c1ccccc1` the Potency was 1.46 µM (active).
In the case of `NC(=O)CSc1nc2c(sc3ccccc32)c(=O)n1CCCC(=O)NCC1CCCO1` (stereo not given), the “activity, negative = inhibitor” value is reported as -9.59%.
With `Cc1cc(NC(=O)NC(=O)c2ccccc2NC(=O)C(C)N)ccc1Oc1ncc(Br)cn1` (stereo not given) the Potency was 3.14 µM (active).
In the case of `Cc1ccc(NC(=O)/C=C/c2ccc([N+](=O)[O-])s2)cc1`, the Potency is reported as 10.3 µM (active).
`Cc1ccc2nc(C)c(C(=O)NN=C3CCCCCC3)n2c1` was tested, and the “activity, negative = inhibitor” value was -27.5% [at 36.9 µM].
With `O=[N+]([O-])c1cc(Cl)c2cccnc2c1O` the “activity, negative = inhibitor” value was 4.37%.
In the case of `CN1CCN(c2nc3ccccc3nc2NS(=O)(=O)c2ccc(Br)cc2)CC1`, the Potency is reported as 18.4 µM (active).
`COc1cc(N2CCCC2)c(OC)cc1/C=C(/C#N)c1ccc(Br)cc1` was tested, and the Potency was 2.06 µM (active).
`COc1ccc(-c2cc3ccccc3oc2=O)cc1NC(=S)NC(=O)c1ccc2c(c1)OCCO2` was tested, and the Potency was 6.51 µM (active).
In the case of `O=C(N/N=C/c1ccc2c(c1)OCO2)c1cc(-c2ccco2)nc2ccccc12`, the Potency is reported as 12.5 µM (active).
In the case of `COc1cc2c3nnc(-c4ccc(F)cc4)c-3cn(Cc3ccccc3F)c2cc1OC`, the Potency is reported as 16.4 µM (active).
For `CCOC(=O)/C=c1/s/c(=C\c2c(OC)ccc3ccccc23)c(=O)n1CC(=O)NCC1CCCO1` (stereo not given), the Potency was 9.94 µM (active).
`CCCCCCc1cc2cc(-c3nnc(-c4ccccc4O)o3)c(=O)oc2cc1O` was tested, and the “activity, negative = inhibitor” value was 33.9%.
With `Cc1c2ccccc2nc2c(F)c(NC(C)C)c(F)c(F)c12` the Potency was 6.51 µM (active).
For `CN(C)c1ccc(C2C=C(c3ccccc3)Nc3nnnn32)cc1` (stereo not given), the Potency was 16.4 µM (active).
With `COc1cccc(/C(O)=C/c2nc3ccc(C(=O)NCCc4cccc(C)c4)cc3[nH]c2=O)c1` the Potency was 16.4 µM (active).
`COc1cc(C(=O)NCC(=O)N2CCN(S(=O)(=O)c3cc(C)ccc3C)CC2)cc(OC)c1OC` was tested, and the Potency was 3.96 µM (active).
`Cc1ccc2nccc(/C=C/c3ccc(N(C)C)cc3)c2c1` was tested, and the Potency was 9.2 µM (active).
`Cc1ccc(-c2ccc(/C=N/NC(N)=S)o2)cc1` was tested, and the “activity, negative = inhibitor” value was -1.63%.
With `CCOC(=O)c1[nH]c(C)c(C(=O)Nc2ccc(C)cc2C)c1C` the Potency was 2.23 µM (active).
`CC(=O)c1cccc(NC(=S)N2c3ccccc3CC2C)c1` (stereo not given) was tested, and the “activity, negative = inhibitor” value was 3.12% [at 36.9 µM].
For `Oc1ccc(C2=NNC(=NCc3ccc4c(c3)OCO4)SC2)c(O)c1`, the Potency was 4.98 µM (active).
`Cn1cc(/C=C2\SC(=S)N(NC(=O)c3cccc(Cl)c3)C2=O)c2ccccc21` was tested, and the Potency was 16.4 µM (active).
In the case of `CCOc1ccccc1Nc1nnc(-c2cc3cc(Cl)ccc3oc2=O)s1`, the Potency is reported as 5.17 µM (active).
With `COCCN1C(=O)/C(=C/c2ccc(N3CCCC3)cc2)SC1=S` the Potency was 5.17 µM (active).
`Cc1ccc(NC(=O)Cc2ccc(-n3cccc3)cc2)c(C)c1` was tested, and the “activity, negative = inhibitor” value was 7.57%.
With `CCCSc1nnc(N2C(=O)C(O)=C(C(=O)c3ccco3)C2c2ccccc2F)s1` (stereo not given) the “activity, negative = inhibitor” value was 0.34%.
In the case of `COc1ccc(-n2c(O)c(/C=N/NS(=O)(=O)c3ccc(C)cc3)c3ccccc3c2=O)cc1OC`, the Potency is reported as 18.4 µM (active).
With `COc1ccc(OC)c(/C=C/c2nc3ccccc3[nH]c2=O)c1` the Potency was 5.8 µM (active).
With `Cc1cnc(NC(=O)CC(C)c2ccccc2)s1` (stereo not given) the Potency was 5.59 µM (active).
With `Cc1cc(/C=C/c2ccnc3ccccc23)ccc1N` the Potency was 16.4 µM (active).
With `O=C1c2ccccc2C(=O)c2c(/C=C/N3CCCCC3)ccnc21` the Potency was 18.4 µM (active).
In the case of `CN(C)c1ccc(/C=C/c2ccnc3c(N)cccc23)cc1`, the Potency is reported as 18.4 µM (active).
In the case of `Nc1nn(-c2ccccc2)c(N)c1N=Nc1ccccc1`, the Potency is reported as 2.23 µM (active).
For `N#C/C(=C\c1ccccc1[N+](=O)[O-])C(=O)NCc1ccccc1`, the “activity, negative = inhibitor” value was 0.631%.
In the case of `COc1ccc(Cl)cc1NC(=O)CSc1nc2c([nH]c3ccccc32)c(=O)n1-c1ccccc1`, the Potency is reported as 25.9 µM (active).
